# Source: article PMC12136788
# Whole data set: some 5,800 sequences, median “enrichment r” near 0.68, cut for the highest 2% near 11. The entries come from a sample that favours the highest values as a whole.
# T1: UNK ZnF1-6 (called full-length) (human, UniProt Q9C0B0 30-357)
# T1 sequence: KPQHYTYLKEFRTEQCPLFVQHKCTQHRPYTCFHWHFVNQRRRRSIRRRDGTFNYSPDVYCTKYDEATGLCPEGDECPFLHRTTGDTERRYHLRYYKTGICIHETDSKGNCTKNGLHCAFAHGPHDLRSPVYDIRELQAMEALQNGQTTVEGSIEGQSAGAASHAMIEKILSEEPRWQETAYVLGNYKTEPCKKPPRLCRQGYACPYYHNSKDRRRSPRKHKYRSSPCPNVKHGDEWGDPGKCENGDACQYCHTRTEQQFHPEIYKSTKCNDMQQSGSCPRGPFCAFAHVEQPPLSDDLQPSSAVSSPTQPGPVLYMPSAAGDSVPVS
# B1: chr12:48145849:48145950:+|3pUTR|ENSG00000152556|msi1|FALSE|unique (ssRNA)
# RNA: GGGAGUUCUACAGUCCGACGAUCCAUGACCAGUUCUGGCCAGGAGCUGGAGGAGCAGGCAGUGGGUGGGAGCUCCUUUUAGGUAGAAUUUAACAUGACUUCUGCCCCAGCUUUAUCUGUCACACAAGGCUGGGCACCUCUAGUCAACAGAGGAUUGAGCAUCA
# B2: chr1:165890246:165890361:+|CDS|ENSG00000143179|unk|FALSE|unique (ssRNA)
# RNA: GGGAGUUCUACAGUCCGACGAUCCUCCUGGGGCAGAAUGAGGUGGACUAUCGCCAGAAGCAGGUGGUCAUCCUGAGCCAGGAUAGCUUCUACCGUGUCCUUACCUCGGAGCAGAAGGCCAAAGCCCUGAAGGGCCAGUUCAACCAACAGAGGAUUGAGCAUCA
# B3: chr2:96875881:96876275:-|three_prime_utr|ENSG00000168754|control|control|control (ssRNA)
# RNA: GGGAGUUCUACAGUCCGACGAUCUCGCCCACCCCUCAGCCCUCCUCCCAGCCAUCUCCUCUUCCCUAAGGCCUCUGUCUCCAUAGCUCUGGUUUCCCUGGGCCUCAGUCCUCCCCACCCUCCUUCCUCUGUCUCCCUGUCACUCAACAGAGGAUUGAGCAUCA
# B4: chr5:95604386:95604487:+|3pUTR|ENSG00000164291|msi1|total|mutant (ssRNA)
# RNA: GGGAGUUCUACAGUCCGACGAUCCCUGCCAUCCAGUUCCCCCUCCAAGAAGCAAGUACCGAAACCACCUGCUUACGCAUUUUCCGAGAUUGGCCACAAAUUUAUAAACAAAUGUAUAUAUUCCUUUCCCCCUACACAAACGGUCAACAGAGGAUUGAGCAUCA
# B5: ENSG00000198589:be:win_9101|3pUTR|ENSG00000198589|bound_else_gene|NA|bound_elsewhere_windowed (ssRNA)
# RNA: GGGAGUUCUACAGUCCGACGAUCUUCAAGCAUGUUUUAGACCUAGAAAAGUAUGGUUUGGGGGAGGCUAUUUUAUUGUGUGGUUAGCACAAGGAAUCUAAUUUAUAGCAAGUGUGAAAUAGUUACCAUUUUUUCCUGAUCUGUCAACAGAGGAUUGAGCAUCA
# B6: chr1:229632307:229632408:+|CDS|ENSG00000135763|unk|FALSE|bound_elsewhere (ssRNA)
# RNA: GGGAGUUCUACAGUCCGACGAUCAUUUUAUAAGAAAAAGCUUGAACUGAAGGAAGAUAUUGUUGAAAGGCUUUGGAUCUAUAUAGAUAACAUUUUACAUAGCAGAAAAUUGCAGAAUCUCCUCAAGAAUGGAAAGACCAUUAACAACAGAGGAUUGAGCAUCA
# Molecular target: T1, UNK ZnF1-6 (called full-length)
# Assay: nsRBNS (natural sequence RNA bind-n-seq); RBNS binding buffer (assumed for nsRBNS): 25 mM Tris pH 7.5, 150 mM KCl, 3 mM MgCl2, 0.01% Triton X-100, 500 ug/ml BSA, 20 U/ml SUPERase-In, 4 C; UNK is unkempt and MSI1 is Musashi-1; names of the RNAs are library labels; protein concentration not given here; high values mean tight binding
row,Binder,binding signal
1,B1,6.28 enrichment R
2,B2,0.748 enrichment R
3,B3,1.84 enrichment R
4,B4,1.51 enrichment R
5,B5,2.96 enrichment R
6,B6,2.37 enrichment R
